This is a sample that favours compounds with a hit; in the whole collection about 5.3% have one here.
MT1-MMP txn act = activates MT1-MMP transcription. HT1080 MT1-MMP promoter luciferase reporter, luminescence, overnight; stronger effect = higher value. 86,000 tested, 0.16% active. activation factor at 10 µM;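 active = activation factor of at least 2 for MT1-MMP transcription at 10 µM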
Measles CPE = protection of cells from measles virus. Measles virus-infected cells, CPE protection, absorbance. protection (pct of control), % at 4 µM. 140,000 tested, 1.5% active; in the data active = protection mostly above about 24%, no sharp cut-off; inactive = mostly below about 26%
PostGolgi ctrl = inhibits growth of the yeast control strain; inhibition, % at 10 µM; 98,000 tested, 5% active; efflux-deficient yeast background strain, growth absorbance A615, 16 h; AID 738
PostGolgi yeast = growth inhibition of a yeast mutant, post-Golgi transport screen; post-Golgi transport phenotypic cell assay; inhibition, % at 10 µM; 98,000 tested, 0.9% active;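 also: yeast cells grown in 1536-well plates; yeast grown about 18 h at 30C before absorbance read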
* hit, by the source's call; . = not tested or not shown. Rule as the data show it, unless noted: active = inhibition above about 30%; inactive = the rest.

SMILES	MT1-MMP txn act	Measles CPE	PostGolgi ctrl	PostGolgi yeast
CCOC(=O)c1nn(-c2ccccc2)c(-c2ccccc2)c1C(=O)c1ccccc1	.	9	23	4
Cc1cccc(-c2cc3nc4c(c(NCc5ccco5)n3n2)CCCC4)c1	.	5	42*	3
c1ccc(-c2nc(CSc3n[nH]c(-c4cccs4)n3)cs2)cc1	1.1	7	34*	-1
Cc1ccc(-c2cn3cccnc3n2)cc1NC(=O)c1cccs1	.	8	.	.
O=c1c(/C=C(\O)c2ccccc2)nc2ccccc2n1-c1ccccc1	1.1	0	30*	-10
CCOC(=O)NS(=O)(=O)c1ccc(CCNC(=O)c2cc(C)on2)cc1	.	5	.	.
COC(=O)c1ccc(Cl)c(NC(=O)NC23CC4CC(CC(C4)C2)C3)c1	1.2	6	31*	16
CC(C)C(C(=O)Nc1sc2c(c1C#N)CCCCC2)N1C(=O)c2ccccc2C1=O (configuration not stated)	.	56*	-2	0
COc1ccc(C2=NN(CN3C(=O)C(=O)c4ccccc43)C(c3ccc(Br)cc3)C2)cc1 (configuration not stated)	1.4	6	32*	4
Cc1sc2ncnc(N3CCN(CCOc4ccc(Cl)cc4)CC3)c2c1C	1.1	30	35*	-5
COc1cccc(NC(=O)CN2CCN(c3ccccc3F)CC2)c1	1.2	6	32*	-8
NNC(=O)c1cnn(Cc2ccccc2)c1N	1	7	.	.
CCc1cc2c(SCC(=O)c3ccc(C)cc3)ncnc2s1	1.2	41*	.	.
Cc1cc(C)c2c(N)c(C(=O)c3ccc(Cl)cc3)sc2n1	.	4	.	.
COC(=O)[C@@]1(Cc2ccccc2)[C@H]2c3cc(C(=O)N(C)C)n(Cc4ccccc4)c3C[C@H]2CN1C(=O)c1ccccc1	1.2	.	.	.
Cc1ccc(/C=C2\Oc3cc(OC(=O)N4CCOCC4)ccc3C2=O)cc1	.	11	.	.
Cc1ccc(NC(=O)N(C2CCCCC2)C(C)c2cccnc2)cc1C (configuration not stated)	.	5	90*	99*
COc1ccc(CNc2nc(NCc3ccc(OC)cc3)n(S(C)(=O)=O)n2)cc1	1.1	5	13	10
CCOCCCNC(=S)N1C2CCC1CC(NC(=O)NC13CC4CC(CC(C4)C1)C3)C2 (configuration not stated)	.	1	4	14
CCOC(=O)c1ccc(NC(=O)c2ccccc2N(C)S(=O)(=O)c2ccccc2)cc1	.	5	.	.
C=C(C)C1CC=C(C)/C(=N\NC(=O)CNc2cccc3ccccc23)C1 (configuration not stated)	.	16	.	.
Cc1c(Cl)c([N+](=O)[O-])nn1Cc1ccc(C(=O)N/N=C\c2cccc(Br)c2)o1	.	2	18	67*
CCN=c1scc(-c2ccc3c(c2)NC(=O)CO3)n1N=C1CCCC1	1.2	23	7	-6
Cc1cc(NCc2ccccc2)nc(-c2ccccc2O)n1	1.7	4	57*	-11
CC(=O)c1ccc(C(=O)Nc2nnc(-c3ccc(Cl)cc3)o2)cc1	1	.	.	.
SMILES	MT1-MMP txn act	Measles CPE	PostGolgi ctrl	PostGolgi yeast
O=C(NCCO)c1cccc(Nc2nc(-c3ccccc3)c3cc(Cl)ccc3n2)c1	.	4	49*	5
Cc1n[nH]c(C)c1C(=O)CC1(O)C(=O)N(Cc2ccccc2)c2ccc(Br)cc21 (configuration not stated)	.	2	30*	1
O=C(N/N=C/c1cccc([N+](=O)[O-])c1)C1CC(=O)N(c2ccc(Cl)cc2)C1 (configuration not stated)	.	72*	13	-3
Cc1nn(C(=O)CNS(=O)(=O)c2ccccc2)c(C)c1Sc1ccc(Cl)cc1	.	4	.	.
CCc1ccc2[nH]c(=O)c(CN(Cc3ccccc3OC)C(=O)Nc3ccccc3OC)cc2c1	0.9	0	45*	1
O=C(Nc1cc2c(oc1=O)CCCC2=O)c1ccc(Cl)cc1	.	23	-3	3
O=C(CSc1nc2ccc(Cl)cc2[nH]1)NCCc1ccccc1	.	29*	.	.
CC(=O)C1=C(C)NC(SCC(=O)c2ccc(Cl)cc2Cl)=C(C#N)C1c1ccco1 (configuration not stated)	1	24	34*	6
CC(=O)Nc1ccc(S(=O)(=O)N(C)c2ccccc2)cc1	1.1	7	21	-7
Cc1cccc(CSc2nnnn2-c2ccccc2)c1	1.1	69*	10	3
Cc1cc2ncn(-c3ncnc4sc5c(c34)CCCC5)c2cc1C	1.1	23	39*	-6
CCOC(=O)c1c(-c2ccccc2)oc2ccc(OC(C)=O)cc12	1.2	14	32*	-7
Cc1cc(NC(=O)COC(=O)COc2cccc3c2OC(C)(C)C3)no1	1.2	.	2	-4
Cc1ccc(C(=O)NCCCCNC(=O)c2ccc(C)o2)o1	1.1	5	-1	2

Screening results from PubChem BioAssay.
